# This excerpt belongs to a sample that is enriched for hits.
# CD11b adhes enh: enhancers of CD11b/CD18 adhesion to fibrinogen, primary screen, K562 cells, luminescence; hit rate 0.07% among 93,000; Integrin beta-2 (Homo sapiens) + Integrin alpha-M (Homo sapiens), P05107+P11215; ATPlite luminescence; activation, % at 10 µM;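 active = 10 µM primary screen giving 50% or more activity, confirmed by 40% or more on retest at that dose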
# D1 allo mod: D1 CRE-luciferase signal change, two-sided – cell-based, HEK293 D1, dopamine EC30, D1 allosteric modulator project, primary screen | D(1A) dopamine receptor (Homo sapiens), P21728 | dopamine EC30 potentiation; actives deviate in either direction | AID 641, 2007 | B-score at 10 µM | hit rate 5.9% among 58,000;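 active = luminescence count or its row- and column-corrected plate score outside the 99.7% band of the plate's sample wells, on either side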
# Target sequence (P21728 whole entry, looked up): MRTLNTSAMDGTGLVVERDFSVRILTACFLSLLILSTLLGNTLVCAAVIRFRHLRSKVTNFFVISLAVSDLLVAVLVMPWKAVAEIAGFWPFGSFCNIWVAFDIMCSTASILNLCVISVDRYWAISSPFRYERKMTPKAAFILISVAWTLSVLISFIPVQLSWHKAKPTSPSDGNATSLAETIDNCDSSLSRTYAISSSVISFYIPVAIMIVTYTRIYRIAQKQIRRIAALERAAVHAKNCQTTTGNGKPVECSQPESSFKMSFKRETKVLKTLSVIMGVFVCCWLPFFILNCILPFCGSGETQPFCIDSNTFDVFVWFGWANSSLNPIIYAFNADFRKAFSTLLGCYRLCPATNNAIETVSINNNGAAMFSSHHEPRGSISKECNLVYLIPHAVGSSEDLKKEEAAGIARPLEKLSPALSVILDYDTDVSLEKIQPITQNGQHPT
# hDAT+cocaine: changed hDAT dopamine uptake under cocaine IC80, either direction, primary screen, cocaine antagonist project, cell-based, LLC-PK1 hDAT, [14C]-dopamine uptake, MLSMR | Sodium-dependent dopamine transporter (Homo sapiens), Q01959 | LLC-PK1 hDAT cells, [14C]-dopamine uptake with cocaine IC80; actives deviate in either direction | B-score at 10 µM | hit rate 1.3% among 110,000 | AID 449768, 2010;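 active = Z score or B-score, a plate-position-corrected score, falls beyond the plate's 99.7% confidence bounds, in either direction; inactive = both scores lie inside the 99.7% bounds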;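 also: scored against the spread of the other compound wells on the same plate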
# Pyk2 oligo antag: antagonists of Pyk2 self-association, primary screen, Q293 cells, FERM NanoBiT luminescence, HTS; Protein-tyrosine kinase 2-beta (Homo sapiens), Q14289; active compounds read low; z-score (the deposit names both 25 µM and 10 µM); hit rate 0.83% among 99,000; AID 1347419, 2020;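 active = Z-score of -3 or lower, scaled per plate to the spread of control and sample wells; inactive = z-score above -3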;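 also: negative z-score means lost luminescence so less FERM oligomerization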
# FAK blocker: FAK kinase inhibitors, primary screen, biochemical; hit rate 0.84% among 97,000; inhibition, %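 (tested at 7 µM)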; biochemical FAK kinase activity assay; Focal adhesion kinase 1 (Homo sapiens), Q05397; in the data active = inhibition above about 19%;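 also: 0% = DMSO and 100% = reference compound high control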
# Mac1 fbg inh: inhibitors of CD11b/CD18 adhesion to fibrinogen, primary screen, K562 cells, luminescence; inhibition, % at 10 µM; hit rate 0.54% among 93,000; ATPlite luminescence; Mn2+ added to activate the integrin;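 active = primary inhibition of 50% or more at 10 µM, then 40% or more on retest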
# * marks the source's active call; other numbers are inactive results; · = no result given.
SMILES,CD11b adhes enh,D1 allo mod,hDAT+cocaine,Pyk2 oligo antag,FAK blocker,Mac1 fbg inh
COCCOC(=O)C1=C(C)N=C2SCCC(=O)N2C1c1ccc(OC(=O)c2ccco2)cc1 (configuration not stated),-2,2.3,-0.54,0.56,-1,-1
CCCCOc1ccc(NC(=S)Nc2cc(C)nc(SCCCC)n2)cc1,0,·,·,·,·,-2
Cc1cccc(NC(=O)c2nc[nH]c2C(=O)N[C@@H](Cc2ccccc2)C(=O)OC(C)(C)C)c1,·,·,0.81,·,·,·
CCn1c(C)nc2cc(-c3nnc(-c4c(-c5ccccc5)noc4C)o3)ccc21,-5,·,6.6e-05,-3.1*,4,0
c1ccc(-c2nc(CSc3n[nH]c(-c4cccs4)n3)cs2)cc1,·,·,4.1*,0.13,5,·
CCCc1cc(C(N)=O)c(NC(=O)C2CCCO2)s1 (configuration not stated),·,0.88,1.5,-1.4,1,·
CCn1c(COc2ccccc2C)nnc1SCC(=O)CC(=O)Nc1ccccc1OC,6,-0.64,3.1*,1.3,-4,8
CC1CCN(C(=O)CSc2ccc3nnc(-c4ccc(F)cc4)n3n2)CC1,·,-0.11,·,·,·,·
COc1ccc(C2=NOC(C(=O)N3CCN(c4ccccc4OC)CC3)C2)cc1 (configuration not stated),-4,-3.5*,-1.1,·,-3,-35
CCOC(=O)c1nn(-c2cccc(OC)c2)c(-c2ccccc2)c1C(=O)c1ccccc1,·,·,-0.82,-4.2*,-4,·
COc1ccc(S(=O)(=O)NC(C)C(=O)Nc2ccccc2C(F)(F)F)cc1 (configuration not stated),0,·,-1.7*,0.51,3,2
CSc1nc(N)nc(SCCS(=O)(=O)c2ccc(Cl)cc2)c1C#N,·,-0.49,6.1*,-2,-2,·
CCOC(=O)c1nnn(-c2ccccc2)c1C,·,·,0.6,0.07,2,·
O=c1[nH]c(SCc2nc3c(cnn3-c3ccccc3)c(=O)[nH]2)nc2ccccc12,·,·,0.48,-1.9,4,·
COc1ccccc1NC=C1C(=O)OC2(CCCCC2)OC1=O,3,-6.9*,-1.3,-0.25,1,9
COc1ccc(Cl)cc1C(=O)NC(=S)Nc1cc(-c2nc3ccccc3[nH]2)ccc1C,·,·,0.78,0.62,-2,·
CCOc1cc(CNCCO)cc(Br)c1OCc1ccccc1Cl,-7,·,1.3,1.1,-3,74*
Cc1ccc(N2CCN(/N=C/c3sccc3C)CC2)cc1,-2,·,1.1,1.2,-4,-28
C1CCN(c2nc(N3CCCCC3)nc(N3CCNCC3)n2)CC1,1,-0.048,0.88,0.7,-2,-8
CC(=O)N(Cc1ccc(F)cc1)C1=C(NCCc2ccccc2)C(=O)c2ccccc2C1=O,3,·,-0.098,-3.2*,9,12
O=C(Nc1ccc(Cl)cc1)NC1CCCCC1Cc1ccco1 (configuration not stated),·,·,-1.6,-2.1,8,·
CCCOC(=O)c1ccc(-c2c(C)noc2-c2ccc(OC)cc2O)o1,15,0.076,2.8*,-2.9,0,11
CN1CCN(c2ccc(NC(=O)c3ccc4c(c3)OCO4)cc2)CC1,0,-5.1*,1.1,0.35,3,-10
CCOc1ccc2c(c1)n([O-])c1c([n+]2=O)CCCC1,-3,·,0.73,-0.6,·,-12
CCCCCCn1c(SCCOC)nc2c1c(=O)[nH]c(=O)n2C,·,9.4*,-0.34,·,·,·
SMILES,CD11b adhes enh,D1 allo mod,hDAT+cocaine,Pyk2 oligo antag,FAK blocker,Mac1 fbg inh
O=C(Nc1ccccc1)c1ccc(Br)o1,·,·,0.53,·,·,·
O=S(=O)(Nc1ccc(-c2nc3ccccc3o2)cc1)c1ccccc1,2,-0.015,0.39,-3.5*,-16,15
COC(=O)c1nn(-c2ccccc2)c(Cl)c1/C=N/OCc1ccc(C)cc1,·,·,1.6*,-2,3,·
CCCc1nc(N2CCOCC2)c2sc(=S)n(-c3ccccc3)c2n1,-2,·,0.14,·,0,-9
CCOc1ccc(C2CC(c3cccc(OC)c3OC)n3nnnc3N2)cc1Cl (configuration not stated),10,·,-4.3*,-1.9,·,-1
Cc1ccc(Nc2nc(C3CC3)cs2)cc1,-3,-4.9*,·,·,·,32
CC1CCN(S(=O)(=O)c2ccc(NC(=O)Cc3ccccc3)cc2)CC1,-2,·,0.57,-0.48,-3,9
COc1ccccc1S(=O)(=O)Cc1ccc(C(=O)N2CCCC2)o1,3,0.23,-0.15,·,-1,-1
O=C(NCCCN1CCOCC1)c1c(O)c2ccccc2[nH]c1=O,10,·,0.19,0.71,7,6
CSc1nnc2n(C3CCCCC3)c(=O)c3c4c(sc3n12)CCCC4,3,·,·,·,·,-11
Cc1ccc2nsnc2c1S(=O)(=O)NCc1cccnc1,3,-0.42,-0.86,0.55,-1,8
COc1ccc(-n2nnnc2-c2cccc(OC)c2)cc1,-4,-0.054,0.04,-0.64,0,-22
COc1ccc(NC(=O)C=C(C)C)cc1Cl,-3,-3.8*,-0.91,1.5,3,-16
COC(=O)N/N=C\c1c(C)nn(-c2ccccc2)c1Cl,2,·,·,·,·,4
Cc1ccnc(Nc2nc(-c3c(C)nc4sccn34)cs2)c1,-5,0.52,0.79,-0.87,1,66
CC(C)(C)c1csc(NC(=O)Cn2c(=O)oc3ccccc32)n1,-1,·,0.47,-3.4*,6,-54
CCC(Sc1nnc(-c2ccc(C)c(Cl)c2)n1CC)C(=O)Nc1nccs1 (configuration not stated),-4,-1.6,1.8,-0.31,·,56*
CNc1nc(OCC(F)(F)F)nc(N2CCOCC2)n1,-5,·,-0.52,0.39,-1,0
CC(=O)Nc1ccc(S(=O)(=O)N2CCCc3ccccc32)cc1,2,-0.7,0.0096,-0.74,0,-2
CCOC(=O)c1ccccc1NC(=O)CSc1nc2ccccc2n1CC(=O)N1CCCC1,0,3.5,1.1,0.31,5,-17
CC1(C)CC(=O)C(C(c2cccnc2)C2C(=O)CC(C)(C)CC2=O)C(=O)C1,1,-5.5*,0.73,0.8,1,1
Cc1nc2c(Br)cc(Br)cc2cc1O,-6,·,-0.55,-1.1,2,90*
Cc1cc(=O)oc2cc(Oc3ccc([N+](=O)[O-])cc3[N+](=O)[O-])ccc12,-4,·,·,-0.35,·,23
c1ccc(Cc2nn3c(-c4ccncc4)nnc3s2)cc1,-3,2.3,0.5,-0.14,-3,1
COC(=O)c1ccc(NC(=O)c2sc3nc(-c4ccccc4)cn3c2C)cc1,-4,-0.59,·,-3.8*,-35,39
COc1cc(-c2nnc(SCC3(c4ccc(Br)cc4)OCCO3)o2)cc(OC)c1OC,3,·,0.64,-1.4,0,4
COc1ccc(N2CCN(C(=O)CCNS(=O)(=O)c3cccs3)CC2)cc1,-2,·,11*,0.02,-2,5

# Bioassay records from PubChem BioAssay.
